From PMC4336329 (PLoS ONE, 2015)
Screen size: about 310,000 compounds; about 14,000 (4.5%) showed an effect of 50% or more. The effect is printed as a negative number. The list comes from a sample in which strong results are over-represented; it also holds similar structures and randomly drawn compounds.

These molecules were tested against human ether-à-go-go-related gene (hERG) potassium channel (human, UniProt Q12809) (assay: primary screen, population patch clamp on CHO cells stably expressing hERG; higher = less effect of the substance).
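Also: peak tail current of the secondary pulse compared with the same well before compound.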

human ether-à-go-go-related gene (hERG) potassium channel, sequence (Q12809 whole entry, looked up): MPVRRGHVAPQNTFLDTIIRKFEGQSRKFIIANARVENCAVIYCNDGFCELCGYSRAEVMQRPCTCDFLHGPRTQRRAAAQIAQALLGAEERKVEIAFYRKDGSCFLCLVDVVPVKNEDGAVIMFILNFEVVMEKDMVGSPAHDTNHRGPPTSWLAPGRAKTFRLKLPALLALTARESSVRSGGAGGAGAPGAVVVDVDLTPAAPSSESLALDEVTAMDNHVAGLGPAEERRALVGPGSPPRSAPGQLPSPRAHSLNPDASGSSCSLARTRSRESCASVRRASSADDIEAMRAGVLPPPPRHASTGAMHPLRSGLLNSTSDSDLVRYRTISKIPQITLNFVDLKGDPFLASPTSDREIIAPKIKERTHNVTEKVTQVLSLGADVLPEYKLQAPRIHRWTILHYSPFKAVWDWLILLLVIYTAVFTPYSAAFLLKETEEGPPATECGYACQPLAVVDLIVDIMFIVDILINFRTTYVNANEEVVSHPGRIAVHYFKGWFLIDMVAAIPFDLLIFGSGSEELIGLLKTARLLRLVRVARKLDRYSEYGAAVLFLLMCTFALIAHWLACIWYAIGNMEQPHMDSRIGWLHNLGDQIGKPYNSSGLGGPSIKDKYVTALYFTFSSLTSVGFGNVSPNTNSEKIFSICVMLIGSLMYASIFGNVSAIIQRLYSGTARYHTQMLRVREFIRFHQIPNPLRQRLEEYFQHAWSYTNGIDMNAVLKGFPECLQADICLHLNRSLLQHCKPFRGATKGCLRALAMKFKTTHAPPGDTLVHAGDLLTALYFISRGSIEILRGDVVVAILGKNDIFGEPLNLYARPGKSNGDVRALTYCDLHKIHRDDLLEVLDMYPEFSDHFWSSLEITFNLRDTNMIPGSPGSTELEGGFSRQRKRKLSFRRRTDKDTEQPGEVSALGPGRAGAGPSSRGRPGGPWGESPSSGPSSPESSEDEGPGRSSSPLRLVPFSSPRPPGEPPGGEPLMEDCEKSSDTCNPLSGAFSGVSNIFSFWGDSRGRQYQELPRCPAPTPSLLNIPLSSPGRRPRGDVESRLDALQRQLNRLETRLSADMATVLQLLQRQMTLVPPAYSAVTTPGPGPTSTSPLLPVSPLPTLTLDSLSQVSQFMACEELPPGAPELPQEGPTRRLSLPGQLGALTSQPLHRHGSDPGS

SMILES | hERG current change (%, negative = inhibition) at 10uM
Cc1cc(C)n(C(=O)CNC(=O)C2COc3ccccc3O2)n1 (stereo not shown) | 14.5%
O=C(Nc1nc(-c2ccccc2)cs1)c1ccc2c(=O)n3c(nc2c1)CCCCC3 | -23.8%
CCCCOC(=O)c1cc(=O)[nH]c2ccc(C)cc12 | 5.6%
CC1(C)Cc2nc3oc4c(NCc5ccccc5)ncnc4c3cc2CO1 | -10.7%
COc1cccc(OC)c1C(=O)Nc1ccccc1N1CCCCC1 | -17.4%
Cn1c(C(C#N)/C(=N\S(=O)(=O)c2cccs2)c2ccccc2)nc2ccccc21 (stereo not shown) | 2.46%
CCN(CC(=O)Nc1c(F)cccc1F)C(=O)Cc1csc(-c2ccc(OC)c(OC)c2)n1 | -2.82%
CCCCCn1c(=O)c(C(=O)OCC)c(Cl)c2ccccc21 | -73.8%
Cc1[nH]c(=O)[nH]c1C(=O)CCCCC(=O)OCC(=O)Nc1ccccn1 | 12.3%
COc1cc(/C=N/N2CCN(c3ccccc3OC)CC2)ccc1OC(C)=O | 17.2%
Cc1nc2ccccc2c(=O)n1-c1ccc(NS(=O)(=O)c2ccccc2)cc1 | -26.5%
COc1ccc(N2C(=O)/C(=C\c3ccco3)N=C2SCC(=O)NC(C)C)cc1Cl | 4.42%
COCC(C)n1c(SCC(=O)Nc2oc(C)c3c(C)n[nH]c(=O)c23)nc2ccccc2c1=O (stereo not shown) | 6.9%
CCc1ccc(OCc2nnc(SCC(=O)Nc3cccc(C(=O)N4CCOCC4)c3)o2)cc1 | -61.4%
COC(=O)C(C(C)C)N1CCc2c(C)nc3c(C#N)cnn3c21 (stereo not shown) | 13.9%
O=CNc1ccc(OP(=O)(Oc2ccccc2)Oc2ccccc2)cc1 | -61.7%
Clc1ccccc1-c1nnc2sc(-c3cccs3)nn12 | -4.57%
CC1CCCN(CCC(=O)Nc2ccc(Br)cc2)C1.Cl (stereo not shown) | -57.6%
CN(CCOc1ccc(Cl)cc1)Cc1cccc(S(=O)(=O)N(C)C)c1 | -56.5%
O=C(Nc1ccc2c(c1)OCO2)c1cc(-c2ccc(O)cc2)on1 | 22.4%
CCOC(=O)C1=C(c2ccccc2)O/C(=C(/C(=O)OC)C(F)(F)F)S1 | -3.45%
Fc1cc(Br)ccc1NC(=S)Nc1cccnc1 | 0.43%
C=CCn1c(=O)c2c(nc3n2CCCN3CCc2ccc(OC)c(OC)c2)n(C)c1=O | -79.6%
O=C(COc1ccccc1Cl)c1ccc2c(c1)CCCC2 | -0.256%

SMILES | hERG current change (%, negative = inhibition) at 10uM
O=C(c1ccc(Cl)cc1[N+](=O)[O-])N1CCN(c2ccccn2)CC1 | -34%
CN1CCN(CCCNC(=O)CCc2nnc3n(Cc4ccccc4Cl)c(=O)c4ccccc4n23)CC1 | 5.29%
O=C(NCC1CCN(c2ccc(S(=O)(=O)N3CCOCC3)cc2)CC1)c1cccc(Cl)c1 | -12.4%
CCN(CC)CCNC(=O)c1cn(CC)c2ccc(S(=O)(=O)N(C)C)cc2c1=O | 11.1%
CCC1CCCCN1CCCNC(=O)CSc1nc2nc(C)c(Cc3ccc(C)cc3)c(C)n2n1 (stereo not shown) | -47.8%
COc1ccc(NC(=O)NC2CC3CCCC(C2)N3Cc2ccccc2)cc1 (stereo not shown) | -50.1%
CC(=O)Nc1ccc(OCCC[n+]2cccc(C(=O)[O-])c2)cc1 | 12.5%
COc1ccccc1NC(=O)C(C)N1C(=O)c2ccccc2C1=O (stereo not shown) | 5.76%
Cc1c(Nc2nc3ccccc3nc2NS(=O)(=O)c2cccc(Cl)c2)c(=O)n(-c2ccccc2)n1C | -2.18%
CC(C)CCNC(=O)c1ccc2c(Cl)c3c(nc2c1)CCC3 | 21.4%
C=CCn1c(SCC(=O)N2CCc3ccccc3C2)nc2sc(CC)cc2c1=O | -34.5%
Cc1ccccc1CNC(=O)C1CCN(c2nnc(N3CCCC3=O)s2)CC1 | 19.3%
CCn1cc(C(=O)N2CC(C)CC(C)C2)c(=O)c2cc(S(=O)(=O)N3CCCC3)ccc21 (stereo not shown) | 6.81%
COC(=O)c1ccc(/C=N/Nc2nc3ccccc3[nH]2)cc1 | 11.4%
Cc1ccc(S(=O)(=O)Nc2ccc(C(=O)N3CCCC3)cc2)cc1 | -0.474%
O=S(=O)(c1ccc(O)cc1)c1ccc(O)cc1 | 16.9%
O=C1CC(c2ccco2)CC(O)=C1C=NCCO (stereo not shown) | 7.61%
O=C1NC(=O)C(=Cc2cc([N+](=O)[O-])ccc2N2CCCCC2)C(=O)N1 | 7.84%
CCN(CC)CCn1c2c(c(SCC(=O)NCc3ccccc3)nc1=O)CCCC2 | -31.4%
Cc1ccc(NC(=O)CN(C)C2CCCCC2)cc1Br.Cl | -28.8%
COc1cc(OC)c(NC(=O)CCNC(=O)Cn2ccc3ccccc3c2=O)cc1Cl | 7.45%
Cc1c(C(=O)Nc2ccc(F)cc2)sc2ncn(CC(=O)N3CCCCC3)c(=O)c12 | 1.43%
N/C(Cc1ccc([N+](=O)[O-])cc1)=N\OC(=O)c1ccco1 | -26.8%
O=C(NN1C(=O)/C(=C/C=C/c2ccco2)SC1=S)c1ccncc1 | 15.3%

SMILES | hERG current change (%, negative = inhibition) at 10uM
CCc1ccc(Sc2cc(C(=O)NCCN3CCOCC3)c3ccccc3n2)cc1 | -56.2%
Cc1ccccc1-n1ncc2c1CC(C)(C)CC2NC(=O)CSc1ccncc1 (stereo not shown) | -8.26%
CCn1c2ccccc2c2cc(N=C3SC(CC(=O)Nc4ccccc4OC)C(=O)N3CCOC)ccc21 (stereo not shown) | -3.75%
NS(=O)(=O)c1ccc(CCNC(=O)CCc2nc3sc4c(c3c(=O)[nH]2)CCCC4)cc1 | 17.6%
NC(=O)COC(=O)CC(NC(N)=O)c1ccc(Cl)cc1 (stereo not shown) | 17.6%
Cc1ccc(CSc2nc3sc(C)c(C)c3c(=O)n2Cc2ccco2)cc1 | -6.19%
C/C=C/c1ccc(OCCN2CCc3ccccc3C2)c(OC)c1 | -77.7%
O=C(CC(c1ccccc1)c1cc(Br)ccc1O)NCCN1CCOCC1 (stereo not shown) | -34.7%
Cc1ccc(NC(=O)C(C)N2CCOCC2)c(C(=O)c2ccccc2)c1 (stereo not shown) | -26.9%
CCN1CCN(S(=O)(=O)c2ccc(Cl)c(C(=O)N(C)Cc3cccc(OC)c3)c2)CC1 | -11.2%
CCOc1cccc(CNCCO)c1OCc1ccc(Cl)cc1.Cl | -53.2%
O=C(NCCc1ccccc1F)C1CC(=O)N(c2ccccc2)C1 (stereo not shown) | 1.17%
O=C(Nc1ccc2oc(-c3cccnc3)nc2c1)c1ccco1 | -33.2%
COc1ccc2c(C)cc(SCc3c(C)noc3C)nc2c1 | -17%
CN(C)c1cccc(C(=O)Nc2ccc(N3CCOCC3)cc2)c1 | 2.06%
CC(C)CN(CC(C)C)C(=O)c1cccc(S(=O)(=O)N2CCc3ccccc32)c1 | -24.9%
N#CCCN1CCN(S(=O)(=O)c2ccc(C#N)cc2)CC1 | -10.6%
O=C(CCNC(=O)c1ccc([N+](=O)[O-])cc1)Nc1nccs1 | 1.93%
CCN(CC)S(=O)(=O)c1ccc(C(=O)OCCN2C(=O)CCC2=O)cc1 | -7.82%
O=C(Cc1ccc(S(=O)(=O)N2CCCC2)s1)N1CCN(c2ccccc2)CC1 | -28.4%
Cc1c(C=O)c2ccccc2n1Cc1ccccc1 | -2.16%
Cc1ccc2c(c1)nnn2C1CCN(CC(=O)Nc2ccc3c(c2)OCCO3)CC1 | -55.5%
O=C(NCCCc1ccccc1)c1cc(COc2c(F)cccc2F)on1 | -6.23%
CCNC(=O)NC(=O)CSc1ccccc1F | 10.7%

SMILES | hERG current change (%, negative = inhibition) at 10uM
c1ccc2sc(NC3=NCN(Cc4ccc5c(c4)OCO5)CN3)nc2c1 | 4.28%
CCN1C(=NCCCCO)N[C@@H](c2cccc(F)c2)C(C(=O)OC)=C1C | 6.82%
COc1ccc(CC2(CO)CCN(S(=O)(=O)c3sccc3C)CC2)cc1 | -20.9%
COc1nc(-c2ccccc2)c2c(c1C#N)CC(C)(C)OC2 | -11.2%
CCOC(=O)C1CCN(C(=O)c2cc3c(s2)-c2ccccc2OC3)CC1 | -38.9%
O=C(Cn1c(=O)c2sccc2n(Cc2ccc([N+](=O)[O-])cc2)c1=O)NCCc1ccccc1 | -49%
CC(C)[C@H](NC(=O)C1CCN(S(=O)(=O)c2ccc(F)cc2)CC1)C(=O)N1CCCCCC1 | 5.18%
O=C1CC(c2ccccc2)CC(=NCCO)/C1=C(\O)CCCN1C(=O)c2ccccc2C1=O (stereo not shown) | -71.9%
O=C(CN1CCN(S(=O)(=O)c2ccc(Br)cc2)CC1)N/N=C/c1ccncc1 | -70.6%
COc1ccccc1C(=O)Nc1cc(C)on1 | 7.07%
Cc1ccc(NC(=O)CC2S/C(=N/N=C3/NC(=O)CS3)NC2=O)cc1 (stereo not shown) | 19.5%
O=C(COc1ccc(Cl)cc1)Nc1cc2c3c(c1)CC(=O)N3CCC2 | -57.1%
COc1ccccc1C(=O)N1CCN(Cc2nc3cc([N+](=O)[O-])ccc3n2C)CC1 | -67.6%
CCC(=O)Nc1ccc(N2CCN(C(=O)c3cccs3)CC2)cc1 | -7.15%
Cc1ccc(S(=O)(=O)N(Cc2ccccc2)c2ccccc2C(=O)N2CCCCC2)cc1 | -28.6%
O=C(NCCCn1ccnc1)/C(=C/c1ccco1)NC(=O)c1cccs1 | -53.2%
O=C(NCCCN1CCCC1=O)c1csc2ccccc12 | -28.2%
CCC1(c2ccccc2)NC(=O)N(CC(=O)Nc2cc(Cl)ccc2N2CCN(C)CC2)C1=O (stereo not shown) | -60.8%
CCOC(=O)c1c(CN2CCOCC2)oc2ccc(OC)cc12 | -7.29%
COc1ccc(Nc2ncnc3ccc([N+](=O)[O-])cc23)c(OC)c1 | -0.867%
O=C(CCS(=O)(=O)c1cccc2nonc12)NCCc1ccccc1Cl | -7.38%
Cc1cccc(N2CCN(C(=O)CCNC(=O)Cn3ccc4ccccc4c3=O)CC2)c1C | -55.5%
